FMDV antiviral: High Throughput Screening for Foot and Mouth Disease Virus Antivirals; FMDV antiviral cell-based qHTS; Potency, µM (doses to about 57.9 µM), without a hit: at the highest dose activity change, negative = inhibition, most hits filed as inhibitors; actives 1.2% (n = 410,000); calls by dose curve; tested in HEK293T cells; note: read-out not given here; potency is the fitted concentration of half-maximal effect; nearly all actives have a fitted effect of over 45% in size
Lassa entry inh: qHTS for Inhibitors of binding or entry into cells for Lassa Virus | actives 1.2% (n = 300,000) | AID 540256, 2011 | Lassa virus pseudotype entry inhibition, cell reporter | Potency, µM (highest dose often 37.9 µM), for inactives: at the highest dose activity change, negative = inhibition, usual class: inhibitors; calls by dose curve; tested in HEK293 cells; note: potency is the fitted concentration of half-maximal effect; nearly all actives have a fitted effect of over 50% in size
Vaccinia mCherry: qHTS for Stage-Specific Inhibitors of Vaccinia Orthopoxvirus: mCherry Reporter Primary qHTS | Vaccinia virus mCherry reporter infection, fluorescence | Potency, µM (titrated, usually from 36.5 µM), for the others: top-dose activity change, negative = inhibition, usual class: inhibitors | actives 0.63% (n = 310,000); calls by dose curve; tested in A549 cells; note: potency is the fitted concentration of half-maximal effect; nearly all actives have a fitted effect of over 35% in size
VACV Venus inh: qHTS for Stage-Specific Inhibitors of Vaccinia Orthopoxvirus: Venus Reporter Primary qHTS; Vaccinia virus Venus reporter expression, fluorescence; Potency, µM (doses to about 36.5 µM), inactives show top-dose activity change, negative = inhibition, most hits filed as inhibitors; actives 0.46% (n = 330,000); calls by dose curve; tested in A549 cells; note: potency is the fitted concentration of half-maximal effect; nearly all actives have a fitted effect of over 30% in size
MARV entry inh: qHTS for inhibitors of binding or entry into cells for Marburg Virus; Potency, µM (top dose mostly 37.8 µM), inactives show at the highest dose activity change, negative = inhibition, actives largely listed as inhibitors; actives 1.8% (n = 300,000); AID 540276, 2011; Marburg virus pseudotyped entry inhibition, cell reporter; calls by dose curve; tested in HEK293 cells; note: potency is the fitted concentration of half-maximal effect
HCMV antiviral: qHTS Assay for inhibitors of the human cytomegalovirus (HCMV); HFF cells, HCMV-luciferase reporter, 72 h; hits give low values; activity change, negative = inhibition, % at 57.5 µM; actives 4.5% (n = 410,000); in the data active = activity change below about -60%; inconclusive = no clear call, values can overlap the other calls; inactive = above about -39%
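Two-dose cell screen: HFF monolayers treated with compounds and infected with luciferase-expressing HCMV at 1 PFU/cell, 72 h at 37C, then lysed for luciferase measurement.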
* marks the source's active call; other numbers are inactive results; i = inactive; u = inconclusive; x = not tested or not shown; ! = not confirmed by another sample; [ ] = dose if it differs, or a comment. Only some compounds are listed: those with a hit (about 6.5% of all), similar ones and a draw of the others. % is set by controls: 0 for no effect and ±100 for the full control effect.

SMILES	FMDV antiviral	Lassa entry inh	Vaccinia mCherry	VACV Venus inh	MARV entry inh	HCMV antiviral
Fc1ccc(Nc2cc3[nH]c(-c4ccccc4)cc3cn2)cc1	x	x	x	x	x	-6
COc1cccc(OC)c1C(=O)Nc1cc(C)nn1-c1nc2ccccc2[nH]1	-25%	11µM*	-14%	1%	u	7
CC(=O)c1c(C)[nH]c(C(=O)CN2CCN(S(=O)(=O)c3ccc(C(C)C)cc3)CC2)c1C	u	x	x	x	x	-27
CCOC(=O)N1C(=O)[C@](c2ccc(Cl)cc2)(C(C)C)N1C(=O)OCC	28µM*	x	10µM*	u	x	-90*
Cc1cc(C(=O)Cn2ncc(Cl)c(Cl)c2=O)c(C)n1CC(F)(F)F	u	u	u	14µM*	u	-100*
O=C1C=C(NC2=CC3OC(c4ccccc4)OCC3OC2=O)CCC1 (stereo not given)	18µM*	10µM*	u	u	u	26
O=C(Nc1ccc(F)cc1)C(c1cc2ccccc2o1)N1CCN(CC(=O)N2CCCC2)CC1 (stereo not given)	-2%	x	1%	-20%	x	52
Cc1ccc(S(=O)(=O)C(CNC(=O)C(=O)NCc2ccccc2C)c2cccs2)cc1 (stereo not given)	u	u	-21%	-14%	x	-20
CCOc1cccc(C(=O)Nc2cccc(NC(=O)c3ccco3)c2)c1	-5%	-24%	i	-13%	u	-62*
CS(=O)(=O)Nc1ccccc1C(=O)Nc1cc(Cl)cc(Cl)c1	u	u	7.9µM*	11µM*	u	-103*
CCCCN1C2CCCC1CC(NC(=O)c1cccc(Cl)c1)C2 (stereo not given)	-6%	x	x	x	x	5
Cc1ccc(NC(=O)C(=O)NCC(c2cccnc2)N2CCN(Cc3ccccc3)CC2)cc1 (stereo not given)	u	u	i	-19%	x	-15
COc1ccc(-n2cnc3cc(C(=O)NCCC4=CCCCC4)ccc32)cc1	0%	u	-11%	-8%	x	-17
CN(C)S(=O)(=O)c1ccc(SCC(=O)Nc2cccc(S(=O)(=O)N3CCCC3)c2)nc1	-24%	x	x	x	x	-4
Cc1ccccc1NC(=O)CSC1=C(C#N)C(c2ccsc2)CC(=O)N1 (stereo not given)	-24%	-15%	x	u	u	-62*
CN(C)c1nc2c(N)ncnc2n1[C@H]1O[C@@H](CO)[C@H](O)[C@@H]1O	5%	-11%[46.1 µM]	i	-11%	17%[46.1 µM]	-70*
CC(C)NC(=O)[C@@H]1C[C@@H](Sc2nc3ccccc3[nH]2)CN1C1Cc2ccccc2C1	1%	x	u	-25%	x	x
CCC(=O)N(CC)C1=C(O)c2ccccc2C(=O)C1=O	-24%	-12%	-18%	-5%	2%	-105*
O=C1CCN(Cc2ccc(O)cc2)CCN1CCO	-11%	x	-11%	-12%	x	-68*!
COc1ccccc1CNC(=O)COC(=O)C1CCN(S(=O)(=O)c2ccc(C)c(C)c2)CC1	-12%	4%	-3%	-14%	10%	-9
S=c1[nH]c(-c2ccc(Cl)cc2)cs1	9%	x	-15%	-2%	0%[46.1 µM]	-62*
CCN(C(=O)CSc1ncc2c(n1)-c1cc(Cl)ccc1N(Cc1ccccc1)S2(=O)=O)c1cccc(C)c1	7%	30%[46.1 µM]	i	-4%	x	11
Cc1ccc2c(C)nc(Nc3nc(CSc4nnnn4-c4ccccc4)cc(=O)[nH]3)nc2c1	11%	u	u	u	-2%	-101*
CCSc1ccc(-c2cc(NC=O)c3ncc(-c4cccc(C(=O)NCCN(C)C)c4)n3c2)cc1	-15%	x	12%	-5%	x	-21
Cc1nc(N2CCN(C(=O)c3ccco3)CC2)c2c3c(sc2n1)CC(C)CC3 (stereo not given)	u	u	x	x	13µM*	u
SMILES	FMDV antiviral	Lassa entry inh	Vaccinia mCherry	VACV Venus inh	MARV entry inh	HCMV antiviral
Cc1sc2ncnc(Sc3nnnn3-c3ccccc3)c2c1C	x	u	11µM*!	u	u	-71*
CC(C)C(=O)NC(=S)/C=C1/N(C)c2ccccc2C1(C)C	-29%	-18%	i	29%	-30%	u
O=[N+]([O-])c1ccc(-c2csc(Nc3ccccc3)n2)cc1	x	x	-22%	-24%	x	x
COc1ccc(CCNC(=O)c2ccc3c(c2)NC(=O)CS3)cc1OC	-2%	-10%[46.1 µM]	i	-10%	-29%[46.1 µM]	0
Cc1ccc(S(=O)(=O)Nc2ccc3c(c2)OCCO3)cc1	22%	u	0%	-4%	-25%[46.1 µM]	15
O=C(CCl)N(O)c1ccc(C=Cc2ccccc2)cc1	20%	8.9µM*	-3%	-4%	u	8
CC(=O)Nc1ccc(S(=O)(=O)NCC2CCC(C(=O)NCc3ccccc3Cl)CC2)cc1 (stereo not given)	28%	-12%[46.1 µM]	-5%	-1%	x	0
COc1ccc(Nc2ncnc3ccc(C)cc23)cc1	15%	x	x	x	x	-72*
COc1cc(/C=C/c2ccc3ccccc3n2)cc(OC)c1OC	x	x	u	-26%	x	x
Cc1nn(C(C)(C)C)c(C)c1/C=N/OC(=O)Nc1ccc(Cl)c(Cl)c1	0.32µM*	x	x	x	x	-61*
O=C(Cc1ccccc1)OC(COCc1ccccc1)CN1CCOCC1 (stereo not given)	-15%	5%	x	-10%	-3%[46.1 µM]	-88*
O=C(c1cc(COc2ccc3ncccc3c2)on1)N1CCC(O)CC1	-27%	-26%	-30%	-20%	u	-82*
C#CCN(C[C@H]1[C@H](OC(=O)Nc2c(C)noc2C)[C@H](OC(=O)Nc2c(C)noc2C)C[C@@H](C(=O)OC)[C@H]1C(=O)OC)S(=O)(=O)c1ccc(C)cc1	32µM*	x	-4%	-15%	x	-2
CCC[C@H]1[C@@H](NC(=O)Nc2ccccc2)CC[C@@]23CCCN2C(=O)CCC[C@@H]13	x	x	x	x	x	7
COC(=O)[C@H](CC(C)C)NS(=O)(=O)NC(=O)OC(C)(C)C	x	x	-16%	-10%	x	x
CCCNC(=O)CS(=O)(=O)Cc1nc(-c2ccccc2C)oc1C	-13%	x	i	-20%	x	5
Cc1ccc2nc(CSc3nnc(NC(=O)CC(C)C)s3)cc(=O)n2c1	-21%	0%[46.1 µM]	-11%	-16%	x	-38
Cc1ccc(NC(=S)Nc2cc(-c3ccccc3)[nH]n2)cc1Cl	1%	x	-21%	-10%	-21%[46.1 µM]	-72*
CCn1c2c(c(=O)n3ncc(C(=O)Nc4ccc(F)c(Cl)c4)c13)CN(Cc1ccc(OC)cc1)CC2	-15%	-21%[46.1 µM]	-3%	-6%	x	25
CC(=O)c1sc(NC(=O)c2ccc(F)c(S(=O)(=O)N3CCOCC3)c2)nc1C	-11%	x	x	x	x	0
O=c1c(S(=O)(=O)c2ccccc2)cn(Cc2ccccc2)c2cc(N3CCOCC3)c(F)cc12	-8%	u	-6%	-16%	x	-27
